Shown are actives, neighbours in structure and some others; about 6% of the full set was active somewhere.
DRD3 agonist: agonists of human D3 dopamine receptor; actives 0.58% (n = 410,000); D3R DiscoveRx beta-arrestin cells, luminescence, 90 min; max activation, %; AID 652048; in the data active means max activation above about 30%
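Cells at 1500/well, incubated overnight, then treated with pinned compounds (dopamine as control) for 90 min at 37 degrees C. DiscoveRx reagent added for 30 - 60 minutes at room temperature; luminescence read.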
D1 PAM: enhances dopamine response at the human D1 receptor; P21728; HEK293 TREx D1 cells, calcium flux, dopamine EC20 potentiation; potentiation, % at 10 µM; actives 0.036% (n = 360,000); AID 504651; in the data active means potentiation above about 30%
Target sequence (P21728 whole entry, looked up): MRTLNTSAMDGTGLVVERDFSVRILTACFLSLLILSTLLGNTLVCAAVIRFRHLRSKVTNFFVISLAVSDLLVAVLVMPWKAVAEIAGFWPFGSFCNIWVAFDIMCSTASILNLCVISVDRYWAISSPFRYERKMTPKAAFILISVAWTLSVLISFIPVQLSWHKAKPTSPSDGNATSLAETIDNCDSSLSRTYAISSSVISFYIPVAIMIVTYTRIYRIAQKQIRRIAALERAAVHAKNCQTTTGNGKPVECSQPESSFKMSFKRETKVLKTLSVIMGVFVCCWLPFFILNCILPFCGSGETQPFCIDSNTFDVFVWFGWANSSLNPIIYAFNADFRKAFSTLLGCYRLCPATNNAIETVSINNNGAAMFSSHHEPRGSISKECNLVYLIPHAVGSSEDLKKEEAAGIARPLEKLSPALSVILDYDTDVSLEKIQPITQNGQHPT
DRD3 antagonist: blocks the human D3 dopamine receptor; D3R cells, DiscoveRx beta-arrestin luminescence, antagonist mode; hits give low values; max response, negative = inhibition, %; actives 2.5% (n = 360,000); AID 652054; in the data active means max response below about -50%; inconclusive means no clear call, values can overlap the other calls
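Cells expressing the human receptor were seeded at 1500 cells/well, incubated overnight at 37 degrees C in 5% CO2, then exposed to library compounds with dopamine controls for 90 minutes at 37 degrees C before luminescent detection.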
D1 ag: activates the human D1 dopamine receptor | P21728 | HEK293 T-REx D1 cells, calcium flux, agonist mode | activation, % at 2 µM | actives 1% (n = 360,000) | AID 504660; in the data active means activation above about 30%
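Tetracycline-induced HEK293 TREx D1 cells, force-coupled to calcium signalling, were dye-loaded with a no-wash calcium kit. Compound was pin-added after a 10 s baseline. Fluorescence was read kinetically at 1 cycle/s for 180 s, with calcium rises flagged as agonism.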
D1 antagonist: blocks dopamine activation of the human D1 receptor. P21728. HEK293 TREx D1 cells, calcium flux, dopamine EC80; hits give low values. activity change, negative = inhibition, % at 10 µM. actives 3.2% (n = 360,000). AID 504652; in the data active means activity change below about -30%
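Compound effects on dopamine-evoked calcium signalling were measured in tetracycline-induced HEK293 Trex D1 cells. Dopamine at EC80 followed a 180 s compound pre-read, and fluorescence was tracked kinetically for 180 s more.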
Hits are given with their value.

CCOc1cc2[nH]c(=O)n(CCCC(=O)N3CCN(c4ccc(OC)cc4)CC3)c(=O)c2cc1OCC was read as DRD3 agonist 30, D1 PAM inactive, D1 ag inactive and D1 antagonist inactive.
For CCC(C)Nc1nc2c(C)cccn2c(=O)c1C=Nc1ccc(OC)cc1 (centres undefined) the results were DRD3 agonist inactive, D1 PAM inactive, DRD3 antagonist inactive, D1 ag inactive and D1 antagonist inactive.
Cc1ccc(-n2nnc3c(=O)n(Cc4cccc(C)c4)cnc32)cc1 was read as DRD3 agonist inactive, D1 PAM inactive, DRD3 antagonist inactive, D1 ag inactive and D1 antagonist inactive.
Screening CC(C)OC(=O)NCCOC(=O)Nc1ccc(Cl)c(Cl)c1 returned DRD3 agonist inactive, D1 PAM inactive, DRD3 antagonist inactive, D1 ag inactive and D1 antagonist -40.
Screening O=C(Nc1nnc(-c2ccc3c(c2)CCCC3)o1)c1ccc(Cl)cc1Cl returned DRD3 agonist inactive, D1 PAM inactive, DRD3 antagonist inactive, D1 ag 36 and D1 antagonist inactive.
CC(C)C[C@H]1CNC(=O)C(=O)N1CC1CCN(CCc2ccc(-c3ccccc3)cc2)CC1 was read as DRD3 agonist inactive and DRD3 antagonist -60.
`Cc1ccc(/C=C/C(=O)Nc2ccc(Oc3ccccc3)cc2)o1` gave DRD3 agonist inactive, D1 PAM inactive, DRD3 antagonist inactive, D1 ag inactive and D1 antagonist -32.
`CC(NC(=O)Nc1ccc(F)cc1)C(c1cccs1)N1CCCC1` (centres undefined) gave DRD3 agonist inactive, D1 PAM inactive, DRD3 antagonist inactive, D1 ag 72 and D1 antagonist inactive.
`Cc1ccc(CC(=O)NC2CCN(Cc3ccccc3)CC2)cc1` gave DRD3 agonist inactive, D1 PAM inactive, DRD3 antagonist -55, D1 ag inactive and D1 antagonist inactive.
CCOc1cc([C@@H]2C[C@H]3CN(c4ccccc4)C(=O)[C@]34CCCN24)ccc1OC was read as DRD3 agonist inactive, D1 PAM inactive, DRD3 antagonist inactive, D1 ag inactive and D1 antagonist inactive.
For CC1CCN(C(=O)COC(=O)c2n[nH]c3ccccc23)CC1 the results were DRD3 agonist inactive, D1 PAM inactive, DRD3 antagonist -54, D1 ag inactive and D1 antagonist inactive.
`Cc1cccc(C(=O)Nc2ccc(OCc3cc(=O)n4ccc(C)cc4n3)cc2)c1` gave DRD3 agonist inactive, D1 PAM inactive, D1 ag inactive and D1 antagonist inactive.
For CCN(Cc1ccc(C#CCCO)cc1)CC1CCCN(CCc2cccc(F)c2)C1 (centres undefined) the results were DRD3 agonist inactive, D1 PAM inactive, DRD3 antagonist inactive, D1 ag inactive and D1 antagonist inactive.
For Cc1ccc(CNc2ccc(Cl)cc2[N+](=O)[O-])cc1 the results were DRD3 agonist inactive, D1 PAM inactive, DRD3 antagonist inactive, D1 ag inactive and D1 antagonist inactive.
For COc1ccc(C(=O)N/C(=C\c2ccco2)C(=O)NCCCn2ccnc2)cc1 the results were DRD3 agonist inactive, D1 PAM inactive, DRD3 antagonist -55, D1 ag inactive and D1 antagonist inactive.
Screening Oc1ccc(Cl)cc1CNCc1ccc(F)cc1 returned DRD3 agonist inactive, D1 PAM inactive, DRD3 antagonist -81, D1 ag 60 and D1 antagonist inactive.
`Cc1cc(C)cc(N(CC(=O)NC2CCCC2)C(=O)CCC(=O)Nc2nc(C)cs2)c1` gave DRD3 agonist inactive, D1 PAM inactive, DRD3 antagonist inactive, D1 ag 58 and D1 antagonist inactive.
`Cc1c(C(=O)N(C)C)sc2c1c(=O)n(-c1ccc(Cl)c(Cl)c1)c(=O)n2Cc1ccc(F)cc1` gave DRD3 agonist inactive, D1 PAM inactive, D1 ag inactive and D1 antagonist inactive.
For CCc1ccc(NC(=O)NCCc2c(C)nn(C)c2C)cc1 the results were DRD3 agonist inactive, D1 PAM inactive, D1 ag inactive and D1 antagonist inactive.
`O=C(Nc1c(Cl)cccc1Cl)c1cc(-c2cccc(O)c2)on1` gave DRD3 agonist inactive, D1 PAM inactive, D1 ag 47.4 and D1 antagonist -50.2.
`Cc1ccc(CNC(=O)C2CCN(C(=O)c3cnn(-c4ccccc4)c3-n3cccc3)CC2)cc1` gave DRD3 agonist inactive, D1 PAM inactive, D1 ag inactive and D1 antagonist inactive.
CSc1ncccc1C(=O)NC1CCN(Cc2ccccc2)CC1 was read as DRD3 agonist inactive, D1 PAM inactive, DRD3 antagonist -60, D1 ag inactive and D1 antagonist inactive.
CC1CC(C)CN(CCCNC(=O)c2cc3c(=O)[nH]c4ccccc4c3n2C)C1 (centres undefined) was read as DRD3 agonist inactive, D1 PAM inactive, DRD3 antagonist -64, D1 ag inactive and D1 antagonist inactive.
Cc1ccc(NC(=O)COC(=O)C2CSC3(C)CCC(=O)N23)cc1S(=O)(=O)N1CCOCC1 (centres undefined) was read as DRD3 agonist inactive, D1 PAM inactive, DRD3 antagonist inactive, D1 ag inactive and D1 antagonist -38.
`Fc1ccc(-n2c(=S)[nH]c3cccnc32)cc1` gave DRD3 agonist inactive, D1 PAM inactive, DRD3 antagonist inactive, D1 ag inactive and D1 antagonist -33.
Screening O=C(CCN1CCN(c2ccccc2)CC1)c1ccc(Cl)cc1 returned DRD3 agonist inactive, D1 PAM inactive, DRD3 antagonist -70, D1 ag inactive and D1 antagonist inactive.
Screening COc1ccc(OC)c(N2C(=O)CC(Cc3cc(C)cc(C)c3)C2=O)c1 (centres undefined) returned DRD3 agonist inactive, D1 PAM inactive, DRD3 antagonist -192, D1 ag inactive and D1 antagonist inactive.
Screening CCN(c1ccccc1)S(=O)(=O)c1cc(C(=O)NCC(c2ccc(OC)cc2)N(C)C)ccc1C (centres undefined) returned DRD3 agonist inactive and DRD3 antagonist -90.
`CCC1(C)N([O-])C(C)=C(c2ccccc2)[N+]1=O` (centres undefined) gave DRD3 agonist inactive, D1 PAM inactive, DRD3 antagonist inactive, D1 ag inactive and D1 antagonist inactive.
`O=C(c1ccc2c(c1)N(Cc1ccccc1F)C(=O)c1ccccc1S2(=O)=O)N1CCC(Cc2ccccc2)CC1` gave DRD3 agonist inactive, D1 PAM inactive, D1 ag inactive and D1 antagonist inactive.
For CC(C)(CNCc1ccccc1)NS(=O)(=O)c1ccc(Cl)cc1 the results were DRD3 agonist inactive and DRD3 antagonist -57.
CCc1ccccc1NC(=O)Nc1cccc(F)c1 was read as DRD3 agonist inactive, D1 PAM inactive, DRD3 antagonist inactive, D1 ag inactive and D1 antagonist -42.4.
`O=C(NC(NC(=S)Nc1ccccc1Cl)C(Cl)(Cl)Cl)c1cccc(Cl)c1` (centres undefined) gave DRD3 agonist inactive, D1 PAM inactive, DRD3 antagonist inconclusive, D1 ag inactive and D1 antagonist inactive.
For CC(=O)c1cc(-c2ccccc2)n(CCC(=O)Nc2cc(C)cc(C)c2)c1C the results were DRD3 agonist inactive, D1 PAM inactive, D1 ag inactive and D1 antagonist inactive.
Screening CCc1ccc(-c2ccc3nnc(SC)n3n2)cc1 returned DRD3 agonist inactive, D1 PAM inactive, DRD3 antagonist inactive, D1 ag inactive and D1 antagonist inactive.

From PubChem BioAssay
